SENP6 block: SENP6 protease inhibition; hit rate 1.8% among 330,000; Recombinant SENP6 catalytic domain, aminoluciferin luminescence; inhibition, % at 10 µM;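 active means inhibition above about 50% at the single tested dose, limit read from the data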
PPC-1+TRAIL kill: compounds killing PPC-1 cancer cells with TRAIL present (potentiator screen, no TRAIL-free arm); hit rate 0.41% among 220,000; PPC-1 cells + TRAIL, ATPLite viability luminescence; cell killing (% activity), % at 4 µM or 5 µM;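 active means cell killing above 50% in the first pass at 4 µM, then a duplicate retest at 5 µM averaging 50% or more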
SENP8 block-1: blocks the human protease SENP8; Q96LD8; purified SENP8, Z-RLRGG-aminoluciferin cleavage, luminescence; inhibition, % at 10 µM; hit rate 1.2% among 330,000; AID 2540; in the data active means inhibition above about 50%
Target sequence (Q96LD8 whole entry, looked up): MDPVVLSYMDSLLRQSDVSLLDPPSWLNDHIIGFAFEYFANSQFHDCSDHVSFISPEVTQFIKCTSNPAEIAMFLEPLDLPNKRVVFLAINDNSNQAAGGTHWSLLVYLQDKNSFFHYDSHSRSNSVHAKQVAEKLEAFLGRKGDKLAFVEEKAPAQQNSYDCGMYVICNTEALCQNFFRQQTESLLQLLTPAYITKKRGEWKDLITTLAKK
C8 TRAIL sens: caspase-8 TRAIL sensitization. NB7+C8 cells + TRAIL, ATPlite viability luminescence. hit rate 1% among 360,000. inhibition (viability loss, TRAIL sensitization), % at 10 µM. AID 624354;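 active means compounds causing at least 50% loss of cell viability in the single-dose screen, relative to plate controls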
SENP7 block: SENP7 protease inhibition. Q9BQF6. recombinant SENP7, Z-RLRGG-aminoluciferin luminescence, 40 min. inhibition, % at 5 µM. hit rate 1.5% among 330,000. AID 434973;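 active means inhibition above about 50% at the single test dose, limit read from the data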
Target sequence (Q9BQF6 706-1050 limits assumed): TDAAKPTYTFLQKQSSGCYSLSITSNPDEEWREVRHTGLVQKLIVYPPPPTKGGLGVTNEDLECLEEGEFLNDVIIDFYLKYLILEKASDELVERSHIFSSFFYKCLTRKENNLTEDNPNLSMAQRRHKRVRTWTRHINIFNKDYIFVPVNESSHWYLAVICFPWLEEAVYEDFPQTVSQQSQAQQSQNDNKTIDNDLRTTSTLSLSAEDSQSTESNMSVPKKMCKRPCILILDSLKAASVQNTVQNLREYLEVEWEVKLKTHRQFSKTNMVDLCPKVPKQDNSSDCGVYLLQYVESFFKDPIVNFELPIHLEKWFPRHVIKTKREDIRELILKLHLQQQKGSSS
SENP8 block-2: blocks human SENP8 cleavage of Nedd8 substrate. Q96LD8. recombinant SENP8, Nedd8 substrate fluorescence. inhibition, % at 20 µM. hit rate 0.64% among 360,000. AID 602440; in the data active means inhibition mostly above about 40%, no sharp cut-off; inactive means mostly below about 27%
PPC1 cytotox: PPC-1 cell cytotoxicity | PPC-1 viability, ATPlite luminescence, overnight | shares compounds with PPC-1+TRAIL kill | cytotoxicity, % at 5 µM | hit rate 50% among 1,200 | AID 1447;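 active means reconfirmed compounds whose average cytotoxicity reaches 50% or more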
Each line names hits and unclear results; the compound was inactive in the other large screens (follow-up assays come after a bar, where shown). Hits are enriched below; roughly 3% of the tested compounds scored in any of these assays.

O=C1C=C(NCCN2CCOCC2)C(=O)c2cnccc21	PPC-1+TRAIL kill 65 (no result: SENP6 block, SENP8 block-1, C8 TRAIL sens, SENP7 block, SENP8 block-2) | PPC1 cytotox 67
COc1ccc(N=Nc2ccc(O)c3ncccc23)cc1	none | PPC1 cytotox inactive
Cc1ccc(-c2nc3ccccc3[nH]2)cn1	none (no result: PPC-1+TRAIL kill)
COc1cc(OC)cc(C(=O)Nn2c(C)nc3ccccc3c2=O)c1	none
COc1ccccc1NC(=O)CSc1nnc(-c2ccc(C)cc2)o1	none | PPC1 cytotox 53
COCCCNc1ccn2nc(-c3cccc(Cl)c3)cc2n1	none (no result: SENP6 block, PPC-1+TRAIL kill, SENP8 block-1, SENP7 block)
CCOC(=O)N(C)c1c(CC)nc2c(OCc3ccc(Cl)cc3)cccn12	none (no result: SENP6 block, PPC-1+TRAIL kill, SENP8 block-1, SENP7 block)
CCOc1ccc(N2C(=O)CC(SCCN)C2=O)cc1 (centres undefined)	none | PPC1 cytotox inactive
Cc1cc(NC(=O)C(C)SCC(=O)N(C)Cc2c(F)cccc2Cl)no1 (centres undefined)	none (no result: PPC-1+TRAIL kill)
Cc1ccc(NC(=S)N/N=C/c2c(Cl)cccc2Cl)c(C)c1	none
COc1ccc(NC(=O)CSc2nc(N)c3cc4c(nc3n2)CCCC4)cc1	none
CCOC(=O)/C(C#N)=C/C=C1/C=CC=CN1C	none
ClCc1ncc(-c2ccc(Cl)cc2)o1	none | PPC1 cytotox inactive
N#CC1=C(N)Oc2n[nH]c(-c3cccs3)c2C1c1ccccc1C(=O)O (centres undefined)	none
CCN(CC)c1ccc(C2N(C(=O)N3CCOCC3)CCN2S(=O)(=O)c2ccc(C)cc2)cc1 (centres undefined)	none | PPC1 cytotox inactive
O=C(Nc1nc2cc3c(cc2s1)OCO3)c1ccco1	PPC-1+TRAIL kill 68.5, C8 TRAIL sens 75.3 (no result: SENP6 block, SENP8 block-1, SENP7 block) | PPC1 cytotox 71.6
CCCCCc1cc(=O)oc2c(C(CCN3CCCCC3)c3ccc(OC)cc3)c(OC)cc(OC)c12 (centres undefined)	none
O=S(=O)(c1cccc(-c2nc3ccccc3s2)c1)N1CCCC1	none | PPC1 cytotox inactive
CC(C)S(=O)(=O)NC(=O)C1(C)CCN1C(=O)Cc1ccccc1 (centres undefined)	none (no result: SENP6 block, PPC-1+TRAIL kill, SENP8 block-1, SENP7 block)
O=C(Nc1ccc2[nH]ccc2c1)c1ccccc1	PPC-1+TRAIL kill 81.0, C8 TRAIL sens 84.2 | PPC1 cytotox 73.0
Cc1csc(N(C)C(=O)CSc2nnc(COc3ccccc3C)o2)n1	none | PPC1 cytotox inactive
O=C(Cc1cccs1)NCc1ccco1	none | PPC1 cytotox inactive
CN(C(=O)c1ccc2c(c1)OCO2)C1(C(=O)NC2CCCC2)CCCCC1	none | PPC1 cytotox inactive
O=C(c1ccco1)N1CCN(c2ncnc3c2cnn3-c2ccccc2)CC1	none | PPC1 cytotox inactive
Cn1c(-c2ccccc2)cnc1SCC(=O)NCc1ccco1	none | PPC1 cytotox inactive
CC(=O)Nc1ccc(CNc2nc(NC(C)C)nc3cc(-c4ccccc4)sc23)cc1	none (no result: SENP6 block, PPC-1+TRAIL kill, SENP8 block-1, SENP7 block)
Cc1ccc(N2C(=O)c3ccccc3C2O)nc1 (centres undefined)	PPC-1+TRAIL kill 53 (no result: SENP6 block, SENP8 block-1, C8 TRAIL sens, SENP7 block, SENP8 block-2) | PPC1 cytotox 54
O=C(CCl)Nc1cc(SCC(O)CO)cc([N+](=O)[O-])c1 (centres undefined)	none (no result: SENP6 block, SENP8 block-1, SENP7 block) | PPC1 cytotox 50
COc1cc(C(=O)O/N=C(\N)c2ccncc2)cc(OC)c1OC	none
O=C(O)c1cc(S(=O)(=O)N2CCOCC2)c[nH]1	none (no result: PPC-1+TRAIL kill)
COc1ccc([N+](=O)[O-])cc1NC(=O)C(C)OC(=O)CSC(C)C(=O)Nc1cc(C)on1 (centres undefined)	none (no result: PPC-1+TRAIL kill)
O=C(CN1CCN(CC(=O)Nc2ccccc2Cl)CC1)NCC1(N2CCOCC2)CCCCC1	none (no result: PPC-1+TRAIL kill)
C(=N\Nc1nc(-c2ccccn2)nc2ccccc12)/c1ccccc1	PPC-1+TRAIL kill 69.0 (no result: C8 TRAIL sens, SENP8 block-2) | PPC1 cytotox 73.4
CC(=O)c1sc2c(c1OC(=O)c1ccc(Cl)cc1Cl)c(=O)n(-c1ccccc1)c(=S)n2-c1ccccc1	none | PPC1 cytotox inactive
COc1cc(OC)cc(C(=O)NCCN2C(=O)S/C(=C\c3cccs3)C2=O)c1	none
O=C(N/N=C/c1ccc(OCc2ccccc2)cc1)c1ccncc1	none
Cc1cccc(C)c1-n1c(C)cc(/C=N\Nc2ccc([N+](=O)[O-])cn2)c1C	none
Cc1ccc(NC(=O)c2cc3ccccc3o2)cc1S(=O)(=O)N(C)C	C8 TRAIL sens 66.9 (no result: SENP6 block, SENP8 block-1, SENP7 block) | PPC1 cytotox inactive
COC(=O)c1cc(NC(=O)c2cc3ccccc3o2)cc(C(=O)OC)c1	none (no result: PPC-1+TRAIL kill)
CCC(C)c1ccc(-c2cc(C(=O)OCC(=O)Nc3cc(C)on3)c3ccccc3n2)cc1 (centres undefined)	PPC-1+TRAIL kill 82.8, C8 TRAIL sens 82.5 | PPC1 cytotox 80.1
O=C(Nc1ccc(NC(=O)c2ccco2)nc1)c1ccco1	PPC-1+TRAIL kill 52.6, C8 TRAIL sens 68.5 | PPC1 cytotox 51.9
Cc1ccc(CN2CCN(CC3CC4C=CC3C4)CC2)cc1 (centres undefined)	none | PPC1 cytotox inactive
O=C1/C(=C/c2ccc([N+](=O)[O-])cc2)C=C(c2ccccc2)N1c1ccccc1	none
COc1cccc(OC)c1/C=C/C(=O)NC1CCCCC1	none (no result: PPC-1+TRAIL kill)
CCC(=O)N1CCc2cc(S(=O)(=O)N3CCc4ccccc43)ccc21	none | PPC1 cytotox inactive
CCN(CC)C(=O)CN(c1cc2c(cc1OC)oc1ccccc12)S(=O)(=O)c1ccccc1	none | PPC1 cytotox inactive
O=S(=O)(c1ccc(F)cc1)c1nc(-c2ccco2)oc1NCCCn1ccnc1	none (no result: SENP6 block, PPC-1+TRAIL kill, SENP8 block-1, SENP7 block)
Cn1c(=N)n(CC(=O)c2ccccc2)c2ccccc21	PPC-1+TRAIL kill 53, C8 TRAIL sens 81 | PPC1 cytotox 57
CN(C)c1ccc(/C=C/c2ccc3ccccc3n2)cc1	PPC-1+TRAIL kill 92, C8 TRAIL sens 89 (no result: SENP6 block, SENP8 block-1, SENP7 block) | PPC1 cytotox 92
O=C(CSc1nncs1)Nc1ccc(S(=O)(=O)N2CCCC2)cc1	none
CCn1c(-c2cc(-c3ccc(OC(C)C)cc3)nc3ccccc23)n[nH]c1=S	C8 TRAIL sens 56 | PPC1 cytotox inactive
Cc1ccsc1C1CC(=O)OC2=C1C(=O)CC(C)(C)C2 (centres undefined)	none (no result: C8 TRAIL sens, SENP8 block-2)
CCCn1nc(NC(=O)c2ccco2)c2cc3ccc(C)cc3nc21	none | PPC1 cytotox inactive
O=C1c2ccccc2C(c2nnnn2Cc2ccccc2)N1C1CC1 (centres undefined)	none (no result: SENP6 block, PPC-1+TRAIL kill, SENP8 block-1, SENP7 block)
CCN(CC)S(=O)(=O)c1cc(C(=O)OCC(=O)Nc2cccc(S(=O)(=O)N(C)C)c2)ccc1F	none
Cn1ncc(Br)c1C(=O)N1CCCCCC1	none (no result: PPC-1+TRAIL kill)
O=C(CCC(=O)Nc1ccccc1Cl)NN=C1CCCC1	none (no result: PPC-1+TRAIL kill)
Cc1cc(F)ccc1S(=O)(=O)Nc1ccccc1C(=O)NC1CCN(Cc2ccccc2)CC1	none (no result: PPC-1+TRAIL kill)
Cc1ccc(C(=O)Nc2ccc3nc(C)sc3c2)s1	none
O=C(Nc1ccccc1)Nc1nccs1	none
O=C(NC1CC1)c1cccc(Nc2ccc(-c3ccc4c(c3)OCCO4)nn2)c1	PPC-1+TRAIL kill 68.6, C8 TRAIL sens 72.3 | PPC1 cytotox 66.0

Screening results as filed in PubChem BioAssay.
